Assay [1] has as its target Alpha-galactosidase A (Homo sapiens) (UniProt P06280). As to the kind of experiment: Counterscreen for Glucocerebrosidase Inhibitors: qHTS Assay for Human alpha-Galactosidase at pH 4.5 (AID 992). Also: 0% is about no effect. A digest of the protocol:
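Human enzyme (2 nM) with 80 uM 4-methylumbelliferyl alpha-D-galactopyranoside in 50 mM citric acid, 0.005% Tween-20, pH 4.5, 20 min at room temperature. Compounds 0.7 nM–77 uM; fluorescence Ex 365/Em 440 after pH 10 stop; AC50 from Hill fits.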
(The purpose of a counterscreen is to sort out artefacts and off-target activity.)

Assay [2] concerns the target alpha-glucosidase (Oryza sativa, rice) (UniProt Q653V4). As to the kind of experiment: Counterscreen for Glucocerebrosidase Inhibitors: qHTS Assay for Rice alpha-Glucosidase at pH 5.0 (AID 997).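 Also: 0% = full activity with enzyme and -100% = basal without enzyme.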 A digest of the protocol:
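Rice alpha-glucosidase (4 nM final) with 400 uM 4-methylumbelliferyl-alpha-D-glucopyranoside in citrate buffer pH 5.0, 20 min at room temperature, stopped at pH 10; fluorescence 365/440 nm, compounds 0.7 nM–77 uM, AC50 from Hill fits.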

The nature of assay [3]: Validation of Assay for Modulators of Lamin A Splicing (AID 1459; active = well fitted curve in the direction sought with a large enough effect in the signal ratio; the % refers to the signal ratio;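 also: cells exposed to compound for two days before reading; 0% is about no effect; ratio rise marks activators and ratio drop marks inhibitors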). A digest of the protocol: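 Readout: ratio of GFP (500-530 nm) to RFP (575-640 nm) total object intensity by 488 nm laser-scanning cytometry after 48 hrs. Cells were HeLa S3 clones carrying lamin A-EGFP minigene plus DsRed2 viability reporter; vehicle 0.5% DMSO final.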
Assay [4] in a line: qHTS Assay for Lipid Storage Modulators (AID 1519; calls by dose curve; as to activity change, negative = inhibition: % is scaled to controls: 0 for no effect and ±100 for the full control effect). The conditions noted are these: Drosophila S3 cells, BODIPY lipid droplet/cell ratio, laser cytometry, cells loaded with oleic acid. A digest of the protocol:
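Cells seeded at 5,000 per well were treated with compounds over a concentration series and loaded with oleic acid (400 uM, as added). Lipid droplet fluorescence (488 nm excitation, 500-530 nm channel) was read by laser-scanning cytometry and normalized to 20 uM Triacsin C.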
(In qHTS, concentration-response curves come from the screen itself.)

The target of assay [5] is DNA repair nuclease/redox regulator APEX1 (Homo sapiens) (UniProt P27695). As to the kind of experiment: qHTS Validation Assay for Inhibitors of the Human Apurinic/apyrimidinic Endonuclease 1 (APE1) (AID 1705;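 also: TAMRA fluorescence gain over two minutes as APE1 cuts a quenched THF abasic duplex; % is scaled to controls: 0 for no effect and ±100 for the full control effect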). A digest of the protocol: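 Read-out: TAMRA fluorescence (525 nm ex, 598 nm em) from cleavage of a quenched THF abasic-site duplex, 50 nM final; activity taken as intensity change between third and first of three reads 60 s apart.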
Sequence of DNA repair nuclease/redox regulator APEX1 (Homo sapiens) (P27695 whole entry, looked up): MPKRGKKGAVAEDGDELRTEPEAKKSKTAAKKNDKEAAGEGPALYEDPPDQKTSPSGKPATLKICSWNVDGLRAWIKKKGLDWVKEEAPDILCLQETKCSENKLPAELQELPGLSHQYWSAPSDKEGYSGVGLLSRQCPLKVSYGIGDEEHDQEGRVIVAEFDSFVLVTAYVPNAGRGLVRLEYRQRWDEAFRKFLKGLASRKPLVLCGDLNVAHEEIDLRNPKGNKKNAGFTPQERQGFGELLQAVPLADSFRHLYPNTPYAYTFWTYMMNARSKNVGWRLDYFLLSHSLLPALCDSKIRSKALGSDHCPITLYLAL

A short description of assay [6]: Counterscreen for APE1 Inhibitors: Fluorescent Dye Displacement Validation Assay (AID 1707).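 Also: plate controls were ThO with dsDNA and no compound for no effect and ThO without dsDNA for full effect.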 The method, boiled down:
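Thiazole Orange (250 nM) bound to 50 nM TAMRA-labelled dsDNA with tetrahydrofuran abasic site; displacement by DNA-binding compounds lowers fluorescence. Buffer 50 mM Tris-HCl pH 7.5, 50 mM NaCl, 2 mM MgCl2, 0.01% Tween-20; endpoint read at 480/540 nm.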

Assay [7] is described as follows: qHTS for differential inhibitors of proliferation of Plasmodium falciparum line Dd2 (AID 1882).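 Also: plate controls were DMSO vehicle for no effect and 0.29 µM artemisinin for full effect; nearly all actives have a fitted effect of over 65% in size.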 The conditions noted are these: Potency: Plasmodium falciparum Dd2 proliferation inhibition. A digest of the protocol: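 Dd2-infected erythrocytes (0.3% parasitemia, 2.5% hematocrit final) incubated with compound 72 h at 37 C, 5% CO2; lysed with saponin/Triton buffer containing SYBR Green I, incubated overnight in the dark, then read by fluorescence (485/535 nm). Normalized to 0.29 uM artemisinin and DMSO.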

Assay [8] addresses Endonuclease 4 (Escherichia coli (strain K12)) (UniProt P0A6C1). As to the kind of experiment: Counterscreen for APE1 Inhibitors: qHTS Validation Assay for Inhibitors of Endonuclease IV (AID 1708). Also: % is scaled to controls: 0 for no effect and ±100 for the full control effect. The method, boiled down: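 E. coli EndoIV at 2 nM final, preincubated 15 min at room temperature with compound, then 50 nM TAMRA/BHQ-2 THF abasic-site duplex added. Buffer: 50 mM Tris-HCl pH 7.5, 50 mM NaCl, 2 mM MgCl2, 1 mM DTT, 0.01% Tween-20. Kinetic fluorescence increase, third minus first read.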

Assay [9] in a line: qHTS for differential inhibitors of proliferation of Plasmodium falciparum line 7G8 (AID 1815).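 Also: parasite growth measured after three days of incubation.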 Also: potency is read from the fitted curve at half-maximal effect.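 As to activity change, negative = inhibition: plate controls were vehicle wells for no effect and reference inhibitor wells for full effect.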
The nature of assay [10]: qHTS for differential inhibitors of proliferation of Plasmodium falciparum line D10 (AID 1877).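 Also: parasites grown with compound for 72 h before DNA staining; plate controls were vehicle wells for no effect and reference inhibitor wells for full effect.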
Assay [11] can be described thus: qHTS for differential inhibitors of proliferation of Plasmodium falciparum line W2 (AID 1883).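 Also: parasites grown with compound for 72 h before lysis and staining.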 Also: potency is read from the fitted curve at half-maximal effect.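 As to activity change, negative = inhibition: 0% = vehicle wells and -100% = control inhibitor wells.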 The conditions noted are these: Potency: Plasmodium falciparum W2 proliferation inhibition.
Assay [12] can be described thus: qHTS for differential inhibitors of proliferation of Plasmodium falciparum line GB4 (AID 1816).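 Also: parasite growth measured after 72 h incubation; 0% = vehicle DMSO and -100% = reference inhibitor.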 The settings on record: Potency: Plasmodium falciparum GB4 proliferation inhibition.
Assay [13] is described as follows: qHTS for differential inhibitors of proliferation of Plasmodium falciparum line 3D7 (AID 1876).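 Also: parasite growth measured after three days of culture; 0% = vehicle wells and -100% = reference inhibitor wells.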
Setting [14] is: measured here: cell count channel max response.
Setting [15] is: measured here: lipid channel max response.

The values that follow come from PubChem BioAssay (NCATS).

“And” between values parts separate entries of the source, which are not always exact repeats. Equal entries are not always repeated. Results filed as inconclusive are left out. The source made the active and inactive calls. Unless noted, calls follow the shape of the dose curve; as a rule, active = well fitted curve in the direction sought with a large enough effect; inconclusive = small, poorly fitted or top-dose-only effect, or another doubt; inactive = no such curve, though single readings can be large; an effect the other way counts as inactive or inconclusive.

Sequence of Alpha-galactosidase A (Homo sapiens) (P06280 whole entry, looked up): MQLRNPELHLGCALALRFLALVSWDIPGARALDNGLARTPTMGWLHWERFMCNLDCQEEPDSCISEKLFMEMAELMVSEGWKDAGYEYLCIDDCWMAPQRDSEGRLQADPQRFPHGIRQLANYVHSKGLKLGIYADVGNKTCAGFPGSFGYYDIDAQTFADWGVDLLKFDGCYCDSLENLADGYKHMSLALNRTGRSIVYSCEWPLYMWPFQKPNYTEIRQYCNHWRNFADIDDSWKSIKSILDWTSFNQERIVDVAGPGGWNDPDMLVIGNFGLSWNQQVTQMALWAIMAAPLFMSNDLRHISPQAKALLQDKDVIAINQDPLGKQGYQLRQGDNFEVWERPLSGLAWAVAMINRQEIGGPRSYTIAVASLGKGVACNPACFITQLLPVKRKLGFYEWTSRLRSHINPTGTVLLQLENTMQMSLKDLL

Take `O=C(CCNNC(=O)c1ccncc1)NCc1ccccc1`: the molecule was classed as inactive in assay [1], in assay [2], in [3] and in [6]. For the same molecule, the activity change, negative = inhibition in assay [4] (at 25.7 µM (top of the series)) is -0.0465% (inactive); in assay [4] (at 57.5 µM (top of the series)), 1.21% (inactive). The max response in assay [4] (setting [14]) was -2.07% and 1.8%; in assay [4] (setting [15]) it was 0.496% and 1.66%. In addition, the Potency result in [5] and in assay [7] was “inactive” in each case.
Take `CNCCC(Oc1ccccc1OC)c1ccccc1` (configuration not stated): the molecule was called inactive in [3] and in assay [6]. Besides, the Potency entry in assay [5], in [8] and in assay [10] was “inactive” each time. Also, the Potency in assay [9] was 3.55 µM (active).
On to `CCCCNc1ccc(C(=O)OCCN(C)C)cc1`, for which the outcome in assay [1], in assay [2], in [3] and in assay [6] was inactive. Also, the Potency entry in [5], in [9], in [7] and in assay [11] was “inactive” in each case.
Take `CCCCCN(CCCCC)C(=O)C(CCC(=O)O)NC(=O)c1ccc(Cl)c(Cl)c1` (configuration not stated): the call in assay [3] and in assay [6] was inactive. Besides, the activity change, negative = inhibition in assay [4] (at 57.5 µM (top of the series)) was 2.8% (inactive). Further, the values for the max response in assay [4] (setting [14]) and in assay [4] (setting [15]) were -5.79% and -4.23%, respectively. In addition, the Potency result in assay [5], in assay [8], in assay [9], in assay [12], in assay [13] and in [10] was “inactive” throughout. The Potency result in assay [7] and in [11] was “inactive” in each case.
Consider `CC(=O)OC(C)C[N+](C)(C)C` (configuration not stated), for which the result in [3] was inactive. For the same molecule, the activity change, negative = inhibition in assay [4] (at 57.5 µM (top of the series)) is 7.3% (inactive). The max response was 18.4% in assay [4] (setting [14]) and 29.3% in assay [4] (setting [15]). Further, the Potency entry in [5], in assay [8], in [9], in assay [12], in assay [13] and in [10] was “inactive” in each case. Also, the Potency result in assay [7] and in assay [11] was “inactive” each time.
Consider `CC(C)NCC(O)c1cc(O)cc(O)c1` (configuration not stated), for which the result in [3] and in assay [6] was inactive. The activity change, negative = inhibition in [4] (at 57.5 µM (top of the series)) was 10.7% (inactive) and 0.0278% (inactive). Besides, the max response in assay [4] (setting [14]) is 8.74% and -21.1%; in assay [4] (setting [15]) it was 23% and -23.1%. Besides, the Potency result in assay [8], in assay [9], in [12], in assay [13], in assay [10] and in assay [7] was “inactive” each time. Besides, the Potency result in [11] was “inactive”.
On to `FC(F)(F)c1ccccc1-n1ccnc1`, for which the molecule was classed as inactive in assay [1], in assay [2], in [3] and in assay [6]. For the same molecule, the activity change, negative = inhibition in assay [4] (at 57.5 µM (top of the series)) was 7.35% (inactive). For the same molecule, the figures for the max response in assay [4] (setting [14]) and in assay [4] (setting [15]) were 11% and 25.3%, respectively. Moreover, the Potency result in assay [5], in assay [8], in assay [9], in assay [12], in assay [13] and in assay [10] was “inactive” in each case. Further, the Potency result in assay [7] is “inactive”.
On to `COCCc1ccc(OCC(O)CNC(C)C)cc1` (configuration not stated), for which the call in assay [3] and in [6] was inactive. In addition, the activity change, negative = inhibition in [4] (at 57.5 µM (top of the series)) is 2.43% (inactive). Also, the max response in [4] (setting [14]) was -17.2%; in assay [4] (setting [15]), -15.7%. Further, the Potency entry in [5], in assay [8], in [9], in assay [13], in assay [10] and in assay [7] was “inactive” in each case.
Take `CC(N=C(NC#N)Nc1ccncc1)C(C)(C)C` (configuration not stated): the result in [3] and in assay [6] was inactive. The Potency result in [5], in [8] and in [7] was “inactive” throughout. The Potency in [11] is 11.2 µM (active).
As for `c1ccc2c(c1)CCCC2C1=NCCN1` (configuration not stated), in assay [3], the result was inactive. Moreover, in [4] (at 57.5 µM (top of the series)), the activity change, negative = inhibition was 9.7% (inactive) and 1.83% (inactive). Further, the max response is 6.5% and -25.5% in [4] (setting [14]); 18.8% and -24.9% in assay [4] (setting [15]). Moreover, the Potency entry in [5], in [8], in [9], in assay [13], in assay [10] and in assay [7] was “inactive” each time.
